Molecules are shown by their SMILES. Records with an inconclusive call do not appear. A structure can be active in one record and inactive in another. Active and inactive are the calls of the source. Unless noted, calls follow the shape of the dose curve; as a rule, active = well fitted curve in the direction sought with a large enough effect in the repeat runs; inconclusive = weak or mixed curves; inactive = no such curve, though single readings can be large; an effect the other way counts as inactive or inconclusive.

Test [1] is described as follows: qHTS assay for small molecules that induce genotoxicity in human embryonic kidney cells expressing luciferase-tagged ATAD5 (AID 651632). Also: nearly all actives have a fitted effect of over 15% in size. Put shortly: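 HEK293T cells carrying luciferase-tagged ATAD5 were given compound or DMSO vehicle and incubated 16 hr at 37C, 5% CO2. Luciferase activity was read after 30 min at room temperature with Amplite; a rise signals genotoxic stress.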
Background: qHTS replaces the single test concentration by a dilution series.

The nature of test [2]: qHTS assay for small molecules that induce genotoxicity in human embryonic kidney cells expressing luciferase-tagged ATAD5 - cell viability (AID 651634; calls by dose curve; also: nearly all actives have a fitted effect of over 25% in size). In outline:
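HEK293T cells carrying luciferase-tagged ATAD5, 2,000 cells/well, exposed to compound for 15.5 hr at 37C. Viability read as live-cell protease activity by CellTiter-Fluor fluorescence after 30 min at 37C.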

Test [3] in a line: qHTS assay for small molecule disruptors of the mitochondrial membrane potential - cell viability (AID 720634; calls by dose curve;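 also: human HepG2 liver cancer cells; series mostly up to about 83 µM; nearly all actives have a fitted effect of over 20% in size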). Put shortly:
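HepG2 cells, 2,000 per well, attached overnight, then treated 1 hr at 37 C, 5% CO2. Viability read as ATP by CellTiter-Glo luminescence after 30 min at room temperature. Read in the same wells as the m-MPI membrane-potential dye assay.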

The nature of test [4]: qHTS assay for small molecule disruptors of the mitochondrial membrane potential (AID 720635). Also: potency is read from the fitted curve at half-maximal effect. Put shortly: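 Mitochondrial membrane potential tracked with Mito-MPS dye, red aggregates (ex 540/em 590 nm) against green monomers (ex 490/em 535 nm). Compound treatment 1 hr at 37C, dye 30 min in HepG2.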
Test [5] is described as follows: qHTS assay to test for compound auto fluorescence at 590 nm (red) in HepG2 cells (AID 720674). In outline: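 We screened compounds on adherent HepG2 cells, incubating them for an hour at 37 C in 5% CO2 before reading emission at 590 nm under 540 nm excitation; values reflect equivalence to Rose Bengal sodium fluorescence.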
A short description of test [6]: qHTS assay to test for compound auto fluorescence at 535 nm (green) in HepG2 cells (AID 720675).
A short description of test [7]: qHTS assay to test for compound auto fluorescence at 460 nm (blue) in HEK293 cells (AID 720678). In outline:
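HEK293, 2,000 cells/well, 10% dialyzed FBS; attach 4-5 hr 37C; pin compound or DMSO; o/n 37C/5% CO2; fluorescence 405/460 nm; triamterene-equivalent units.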

Test [8] in a line: qHTS assay to test for compound auto fluorescence at 590 nm (red) in HEK293 cells (AID 720679). In outline:
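Intensity at 540nm excitation and 590nm emission is reported as Rose Bengal sodium-equivalent autofluorescence. Measurements followed overnight exposure (37C, 5% CO2) of HEK293 cells, 2,000 per well, to 23 nL compound.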

Test [9] in a line: qHTS assay to test for compound auto fluorescence at 535 nm (green) in HEK293 cells (AID 720680).
A short description of test [10]: qHTS assay to test for compound auto fluorescence at 460 nm (blue) in HEK293 cell free culture (AID 720681). Put shortly:
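Blue fluorescence (Ex 405/Em 460 nm, triamterene-equivalent) was read immediately after pin transfer of compound or DMSO into medium (DMEM, 10% FBS) without cells.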

Test [11] can be described thus: qHTS assay to test for compound auto fluorescence at 535 nm (green) in HEK293 cell free culture (AID 720682). Put shortly: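 Using fluorescein as calibrant, autofluorescence was quantified at 485/535 nm in cell-free DMEM containing 10% FBS after pintool addition of compound or vehicle.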
Test [12] is described as follows: qHTS assay to test for compound auto fluorescence at 590 nm (red) in HEK293 cell free culture (AID 720683). In outline: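 Red-channel autofluorescence of compounds in culture medium (DMEM, 10% FBS), no cells, measured at 540/590 nm. Rose Bengal sodium is the reference fluorophore for equivalence.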
A short description of test [13]: qHTS assay to test for compound auto fluorescence at 590 nm (red) in HepG2 cell free culture (AID 720684). In outline: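 Plate contents were MEM with 10% FBS plus test compound or DMSO, no cells. Fluorescence was recorded with 540 nm excitation and 590 nm emission.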
Test [14] in a line: qHTS assay to test for compound auto fluorescence at 460 nm (blue) in HepG2 cell free culture (AID 720685). Put shortly:
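Compound (23 nL) or DMSO pinned into cell-free MEM with 10% FBS; blue fluorescence read at 405/460 nm excitation/emission, expressed as auto-fluorescence equivalency to triamterene.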

Test [15] is described as follows: qHTS assay to test for compound auto fluorescence at 535 nm (green) in HepG2 cell free culture (AID 720686).
A short description of test [16]: qHTS assay to test for compound auto fluorescence at 460 nm (blue) in HepG2 cells (AID 720687). Put shortly:
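Blue-channel autofluorescence (Ex/Em 405/460 nm, triamterene-equivalent) was measured after 1 hr compound exposure at 37 C, 5% CO2. Cells were HepG2, plated overnight at 37 C in MEM plus 10% FBS.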

Test [17] can be described thus: qHTS assay for small molecule agonists of the p53 signaling pathway (AID 651631; calls by dose curve; also: nearly all actives have a fitted effect of over 15% in size). In outline:
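Stably transfected HCT-116 cells (beta-lactamase behind p53 response elements) get compounds after a 5 h settling period; 16 h later at 37 °C, FRET substrate is loaded and fluorescence read after 2 h.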

For test [18], the target named is Glucocorticoid receptor (Homo sapiens) (UniProt P04150). As to the kind of experiment: qHTS assay to identify small molecule agonists of the glucocorticoid receptor (GR) signaling pathway (AID 720691; active = well fitted activation curve with a large enough effect in the signal ratio in the repeat runs, not every such curve was filed as active; the % refers to the signal ratio). Put shortly:
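GR-bla HeLa cells carrying a GRE-driven beta-lactamase reporter, exposed to compounds for 18 h at 37 C. Reporter activation read as fluorescence after 2 h with LiveBLAzer B/G FRET substrate at room temperature.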

Test [19] has the same target. Put plainly: qHTS assay to identify small molecule antagonists of the glucocorticoid receptor (GR) signaling pathway (AID 720692; active = well fitted inhibition curve with a large enough effect in the signal ratio in the repeat runs, not every such curve was filed as active; the % refers to the signal ratio). In outline:
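GR-bla HeLa cells carrying a GRE-driven beta-lactamase reporter received compound after 4 h plating, then dexamethasone (5 nM final). After 18 h at 37C, the FRET substrate was loaded for 2 h at room temperature and fluorescence read.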

The nature of test [20]: qHTS assay for small molecule agonists of the p53 signaling pathway - cell viability (AID 651633; calls by dose curve;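 also: p53RE-bla HCT reporter cells with a stable beta-lactamase p53 reporter; series mostly up to about 83 µM; nearly all actives have a fitted effect of over 30% in size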). Put shortly:
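Viability counter-read: CellTiter-Glo luminescence (30 min, room temperature) in the same p53RE-bla plates. These plates had been exposed to compounds for 16 h at 37 C.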

Sequence of Glucocorticoid receptor (Homo sapiens) (P04150 whole entry, looked up): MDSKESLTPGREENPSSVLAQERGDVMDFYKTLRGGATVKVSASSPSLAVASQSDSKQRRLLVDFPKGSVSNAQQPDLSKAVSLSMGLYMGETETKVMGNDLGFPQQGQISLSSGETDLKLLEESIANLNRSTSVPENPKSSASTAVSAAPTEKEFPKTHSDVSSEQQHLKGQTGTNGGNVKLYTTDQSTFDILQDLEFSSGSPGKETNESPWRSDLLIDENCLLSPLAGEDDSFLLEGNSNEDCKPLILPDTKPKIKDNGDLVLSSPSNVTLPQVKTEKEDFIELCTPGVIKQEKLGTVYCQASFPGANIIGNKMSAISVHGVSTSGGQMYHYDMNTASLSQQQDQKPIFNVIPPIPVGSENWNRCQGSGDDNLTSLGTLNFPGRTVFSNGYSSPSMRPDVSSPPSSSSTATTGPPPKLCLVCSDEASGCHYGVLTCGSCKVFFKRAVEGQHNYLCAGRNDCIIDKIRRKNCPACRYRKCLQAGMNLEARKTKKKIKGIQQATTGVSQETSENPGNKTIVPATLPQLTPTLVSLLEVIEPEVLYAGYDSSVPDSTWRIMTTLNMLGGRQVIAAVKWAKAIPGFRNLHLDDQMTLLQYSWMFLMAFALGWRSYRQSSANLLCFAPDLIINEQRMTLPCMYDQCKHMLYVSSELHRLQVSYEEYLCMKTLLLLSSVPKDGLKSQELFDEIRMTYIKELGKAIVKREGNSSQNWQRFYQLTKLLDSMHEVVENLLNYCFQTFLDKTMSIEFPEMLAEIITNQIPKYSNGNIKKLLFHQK

For the compound `C1CC2OC2CC1C1CO1` (stereo unspecified), the result in test [1], in [2], in test [5], in test [6], in test [7] and in test [8] was inactive. Besides, the result in test [9], in test [10], in test [11], in test [12], in [13] and in test [14] was inactive. Besides, the call in [15] and in test [16] was inactive. In addition, the Potency entry in test [3] and in [4] was “inactive” each time.
`CC(C#N)CCC#N` (stereo unspecified): the outcome in test [17], in test [1], in test [2], in [5], in test [6] and in [7] was inactive. Besides, the compound was classed as inactive in [8], in [9], in test [10], in test [11], in test [12] and in [13]. The compound was called inactive in [14], in test [15], in test [16] and in [18]. Further, the Potency entry in test [19] was “inactive”.
Turning to `O=C1CCCN1`, the outcome in test [1], in [2], in test [5], in test [7], in test [8] and in test [9] was inactive. Further, the call in test [10], in test [11], in test [12], in test [13], in test [14] and in test [15] was inactive. Further, the compound was classed as inactive in test [16] and in test [18]. Also, the Potency result in test [3], in test [4] and in test [19] was “inactive” in each case.
With `Cc1ccc([N+](=O)[O-])cc1C`, the call in [1], in [20], in [2], in [5], in test [6] and in [7] was inactive. The result in test [8], in [10], in test [11], in test [12], in [14] and in test [15] was inactive. The outcome in test [16] was inactive. The Potency entry in test [3] was “inactive”. Further, in test [4], the Potency was 47.7 µM (active) and inactive.
Consider `Nc1ccc(Br)cc1`, for which the result in test [1], in test [20], in test [2], in test [5], in test [6] and in test [7] was inactive. In addition, the result in test [8], in [9], in test [10], in [11], in test [12] and in [13] was inactive. Moreover, the call in test [14], in test [15], in test [16] and in [18] was inactive. The Potency result in test [3] and in test [4] was “inactive” throughout.
As to `CC(C)C#N`, the compound was classed as inactive in test [1], in [2], in test [5], in test [6], in test [7] and in [8]. Moreover, the outcome in [10], in test [11], in test [12], in [14], in test [15] and in test [16] was inactive. For the same compound, the result in test [18] was inactive. In addition, the Potency entry in test [3], in test [4] and in test [19] was “inactive” in each case.
For the compound `Clc1cccc(Cl)c1Cl`, the compound was called inactive in test [20], in [2], in [5], in test [6], in test [7] and in test [8]. Also, the result in test [9], in [10], in test [11], in test [12], in test [13] and in [14] was inactive. Also, the call in test [15], in test [16] and in test [18] was inactive. The Potency entry in test [3], in [4] and in test [19] was “inactive” in each case.
For `COc1ccc2c3c1O[C@H]1[C@@H](O)C=C[C@H]4[C@@H](C2)N(C)CC[C@@]341`, the result in test [1], in test [20], in test [2], in [5], in test [7] and in test [8] was inactive. Besides, the compound was classed as inactive in test [10], in test [11], in [12], in test [13], in [14] and in [15]. The call in test [16] was inactive. The Potency entry in test [3] is “inactive”.
For `C1CN2CCN1CC2`, the call in test [1], in test [20], in [2], in test [5], in test [7] and in test [8] was inactive. Also, the outcome in test [10], in test [11], in test [12], in test [13], in test [14] and in [15] was inactive. Besides, in test [16], the compound was called inactive.
With `Cc1ccc(N)cc1Cl`, the result in test [1], in test [2], in [5], in [6], in test [7] and in test [8] was inactive. Moreover, the compound was classed as inactive in test [10], in [11], in test [12], in test [13], in test [14] and in test [15]. Also, the outcome in test [16] was inactive. The Potency entry in test [3] and in test [4] was “inactive” throughout.
Regarding `CCCCCCCCCl`, the outcome in [17], in test [1], in test [2], in test [5], in test [7] and in test [8] was inactive. For the same compound, the compound was called inactive in test [9], in [10], in test [11], in [12], in test [14] and in [15]. For the same compound, the compound was called inactive in [16] and in test [18]. The Potency result in test [3], in [4] and in [19] was “inactive” throughout.

Values taken from PubChem BioAssay (Tox21).
